Source: PubChem BioAssay (NCI)
This is part of a sample that, as a whole, favours compounds with a hit. Of some 83,000 tested, about 20% had one in any assay.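 How to read the values: 0–100, growth inhibition (40 = 60% inhibited); 0, no net growth; -100 to 0, cell death (-40 = 40% of starting cells died; -100 = all dead).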 A number with no mark means an inactive call. The source made the active and inactive calls.

What follows are compounds tested on HCT-116 colon (assay: NCI-60 one-dose screen, 48 h (100 = growth as untreated, 0 = no growth, -100 = all killed)). Details: 10 µM.
Experimental: Growth inhibition of the HCT-116 human tumor cell line is measured as a screen for anti-cancer activity. Cells are grown in 96 well plates and exposed to the test compound for 48 hours. Compounds are tested at a single concentration, which is 10^-5 M for most compounds. The reported endpoint is percent growth (GI% or GIPRCNT), where numbers from 0 - 100% represent growth inhibition, and numbers from -100% - 0 represent cell death. For example, a value of 40 represents 60% growth inhibition. A value of 0 means no net growth occurred over the course of the experiment. A value of -40 indicates 40% of cells at the beginning of the experiment died by the end of the experiment. A value of -100 means all cells are dead at the end of the experiment.
NCI-60 Human Tumor Cell Lines Screen was performed using the standard one-dose NCI protocol, which is described in more detail at https://dtp.cancer.gov/discovery_development/nci-60/default.htm.
Compounds with GIPRCNT values below 10 were considered active. Activity score was based on GIPRCNT using the following formula: […]
Score is 0 for GIPRCNT values of 100 or above, 50 for GIPRCNT values of 0, and 100 for GIPRCNT values of -100.

Row | SMILES | growth
1 | COc1cc(/C=N\Nc2ccccc2)ccc1OC(=O)c1ccccc1 | 71.3%
2 | c1ccc2c(c1)Sc1ccccc1S2 | 106%
3 | COc1ccccc1NC(=O)C1=C(C)NC(C)=C(C(=O)Nc2ccccc2OC)C1c1cccc([N+](=O)[O-])c1 | 44.9%
4 | CN(C)c1ccc(CNC(C(=O)c2ccccc2)c2ccccc2)cc1 (stereo not given) | 50.8%
5 | C#CCSc1nnnn1-c1ccc(Br)c(C)c1 | 88%
6 | CN(C)CCN(C)CC(C)(C)C(=O)/C=C/c1ccc(Cl)cc1 | -92.1% (active)
7 | COc1ccc(/C(C#N)=C2C=C/C(=N/O)c3ccccc3\2)cc1 | 5.12% (active)
8 | Cc1ccncc1C(N)=O | 94.5%
9 | CSC[C@H](NC(=O)COc1cccc2cnccc12)C(=O)NC(Cc1ccccc1)C(O)C(=O)N1CSC[C@H]1C(=O)NC(C)(C)C (stereo not given in full) | 121%
10 | CC[N+](C)(CC)CCO | 105%
11 | CCN1C(=O)/C(=C/C=C/N(C)c2ccccc2)SC1=S | 95.1%
12 | CCCCNC(=O)C(=O)NCCCC | 104%
13 | CC(=O)OC1CC2C(C)(C)OC3CC(=O)OCC32C2CCC3(C)C(=CCC3c3ccoc3)C12C (stereo not given) | 106%
14 | Cc1ccc(CCCC(=O)O)c(C)c1 | 103%
15 | CCOc1ccc(I)cc1 | 102%
16 | COC(=O)Nc1cccc(Cl)c1OC | 107%
17 | CCOC(=O)c1[nH]c(C)c(C(=O)O)c1C | 116%
18 | Cc1ccc(Cl)cc1NC(=O)N(C)CCO | 112%
19 | c1ncc2[nH]cnc2n1 | 92.4%
20 | CC(C)OC(=O)c1cc(NC(=S)OC(C)C)ccc1Cl | 72.2%

Row | SMILES | growth
21 | Nc1ccc(CC(=O)O)c(N)c1 | 103%
22 | COc1cc(C(N)=O)cc(OC)c1OC | 105%
23 | O=C1c2ccccc2C(=O)c2c1ccc(C(=O)O)c2[N+](=O)[O-] | 104%
24 | C[C@]12CC[C@@H]3c4ccc(OCC(=O)O)cc4CC[C@H]3[C@@H]1CCC2=O | 103%
25 | O=c1cc(-c2ccccc2)oc2c1ccc1ccccc12 | 85.5%
26 | CC1=CC(C)(C)NC(=S)N1c1ccc(S(=O)(=O)O)c2cccc(S(=O)(=O)O)c12 | 107%
27 | O=C(Nc1ccccc1)OCCc1ccccc1 | 109%
28 | O=[N+]([O-])c1cccc2nsnc12 | 99.1%
29 | Cc1cc(C(C)(C)C)cc(C)c1Br | 97.6%
30 | Brc1cnc2ccccc2c1 | 106%
31 | O=C(Cc1nc2ccc([N+](=O)[O-])cc2nc1CC(=O)c1cccnc1)c1cccnc1 | 50.5%
32 | N#CSc1cc(S(N)(=O)=O)ccc1N | 102%
33 | Cc1nc2ccccc2c(C(=O)O)c1O | 88.3%
34 | C/C(O)=C(\C=N\C(N)=S)C(=O)Nc1ccccc1 | 102%
35 | Cc1ccc(N)cc1[N+](=O)[O-] | 101%
36 | Clc1ccc(-c2n[nH]c3c2Cc2ccccc2-3)cc1Cl | 90.8%
37 | CCN(CC)c1ccc2nc3ccc(=[N+](CC)CC)cc-3oc2c1 | -40.7% (active)
38 | CC(CC(=O)c1ccccc1)c1ccccc1 (stereo not given) | 106%
39 | O/N=C/c1ccc(O)cc1O | 114%
40 | C=CCc1cc(C(C)=O)cc(OC)c1O | 102%
